Experimental data reported in the supplement of paper PMC8728848.
Only a selection was taken, and the strongest signals are over-represented in it overall.

Key:
Assay in all cases: glycan array binding signal (z-score within array); higher = stronger binding
Details in all cases: glycan notation: IUPAC condensed, linker removed
[1] = biological target: Fuc(a1-2)Gal(b1-3)GalNAc(b1-4)[Neu5Ac(a2-3)]Gal(b1-4)Glc
How it was run: (§1)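 Negative Z-scores can be read as non-binding. The Z-score is calculated within each array and then averaged across arrays of one protein sequence at different concentrations or buffers and across linkers. Arrays, 3228 in all, were curated from the Consortium for Functional Glycomics database and kept only where the protein sequence was available.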

[2] = biological target: Fuc(a1-2)[Gal(a1-4)]Gal(b1-4)GlcNAc
How it was run: as §1

[3] = biological target: Fuc(a1-2)[GalNAc(a1-3)]Gal(b1-3)GalNAc(b1-3)Gal(a1-4)Gal(b1-4)Glc
How it was run: as §1

[4] = biological target: Fuc(a1-2)[GalNAc(a1-3)]Gal(b1-4)GlcNAc(b1-3)Gal(b1-4)GlcNAc
How it was run: as §1

[5] = biological target: Fuc(a1-3)[Gal(b1-4)]GlcNAc
How it was run: as §1

[6] = biological target: Fuc(a1-3)[Gal(b1-4)]GlcNAc(b1-6)GalNAc
How it was run: as §1

[7] = biological target: Fuc(a1-4)GlcNAc
How it was run: as §1

[8] = biological target: Gal(a1-3)Gal(b1-3)GlcNAc(b1-2)Man(a1-3)[Gal(a1-3)Gal(b1-3)GlcNAc(b1-2)Man(a1-6)]Man(b1-4)GlcNAc(b1-4)GlcNAc
How it was run: as §1

[9] = biological target: Gal(a1-3)Gal(b1-3)[Fuc(a1-4)]GlcNAc(b1-2)Man(a1-3)[Gal(a1-3)Gal(b1-3)[Fuc(a1-4)]GlcNAc(b1-2)Man(a1-6)]Man(b1-4)GlcNAc(b1-4)GlcNAc
How it was run: as §1

[10] = biological target: Gal(a1-3)Gal(b1-4)GlcNAc(b1-2)Man(a1-3)[Gal(a1-3)Gal(b1-4)GlcNAc(b1-2)Man(a1-6)]Man(b1-4)GlcNAc(b1-4)GlcNAc
How it was run: as §1

[11] = biological target: Gal(a1-3)Gal(b1-4)GlcNAc(b1-3)GalNAc
How it was run: as §1

[12] = biological target: Gal(a1-3)[Gal(a1-4)]Gal(b1-4)GlcNAc
How it was run: as §1

[13] = biological target: Gal(a1-4)Gal(b1-3)GlcNAc(b1-2)Man(a1-3)[Gal(a1-4)Gal(b1-3)GlcNAc(b1-2)Man(a1-6)]Man(b1-4)GlcNAc(b1-4)GlcNAc
How it was run: as §1

[14] = biological target: Gal(b1-3)GlcNAc(b1-2)Man(a1-3)[GlcNAc(b1-4)][Gal(b1-3)GlcNAc(b1-2)Man(a1-6)]Man(b1-4)GlcNAc(b1-4)GlcNAc
How it was run: as §1

[15] = biological target: Gal(b1-3)GlcNAc(b1-3)GalNAc
How it was run: as §1

[16] = biological target: Gal(b1-3)[Fuc(a1-4)]GlcNAc(b1-3)Gal(b1-4)[Fuc(a1-3)]GlcNAc
How it was run: as §1

[17] = biological target: Gal(b1-4)GlcNAc(a1-6)Gal(b1-4)GlcNAc
How it was run: as §1

[18] = biological target: Gal(b1-4)GlcNAc(b1-3)Gal(b1-3)GalNAc
How it was run: as §1

[19] = biological target: Gal(b1-4)GlcNAc(b1-3)Gal(b1-3)GlcNAc
How it was run: as §1

[20] = biological target: Gal(b1-4)GlcNAc(b1-3)Gal(b1-4)GlcNAc
How it was run: as §1

[21] = biological target: Gal(b1-4)GlcNAc(b1-3)Gal(b1-4)GlcNAc(b1-2)[Gal(b1-4)GlcNAc(b1-3)Gal(b1-4)GlcNAc(b1-6)]Man(a1-6)[Gal(b1-4)GlcNAc(b1-3)Gal(b1-4)GlcNAc(b1-2)Man(a1-3)]Man(b1-4)GlcNAc(b1-4)[Fuc(a1-6)]GlcNAc
How it was run: as §1

[22] = biological target: Gal(b1-4)GlcNAc(b1-3)Gal(b1-4)GlcNAc(b1-3)Gal(b1-4)GlcNAc(b1-2)[Gal(b1-4)GlcNAc(b1-3)Gal(b1-4)GlcNAc(b1-3)Gal(b1-4)GlcNAc(b1-6)]Man(a1-6)[Gal(b1-4)GlcNAc(b1-3)Gal(b1-4)GlcNAc(b1-3)Gal(b1-4)GlcNAc(b1-2)Man(a1-3)]Man(b1-4)GlcNAc(b1-4)[Fuc(a1-6)]GlcNAc
How it was run: as §1

[23] = biological target: Gal(b1-4)GlcNAc(b1-3)Gal(b1-4)GlcNAc(b1-3)Gal(b1-4)GlcNAc(b1-3)Gal(b1-4)GlcNAc(b1-2)Man(a1-3)[Gal(b1-4)GlcNAc(b1-3)Gal(b1-4)GlcNAc(b1-3)Gal(b1-4)GlcNAc(b1-3)Gal(b1-4)GlcNAc(b1-2)Man(a1-6)]Man(b1-4)GlcNAc(b1-4)[Fuc(a1-6)]GlcNAc
How it was run: as §1

[24] = biological target: Gal(b1-4)GlcNAc(b1-3)Gal(b1-4)GlcNAc(b1-3)Gal(b1-4)GlcNAc(b1-3)Gal(b1-4)GlcNAc(b1-2)[Gal(b1-4)GlcNAc(b1-3)Gal(b1-4)GlcNAc(b1-3)Gal(b1-4)GlcNAc(b1-3)Gal(b1-4)GlcNAc(b1-6)]Man(a1-6)[Gal(b1-4)GlcNAc(b1-3)Gal(b1-4)GlcNAc(b1-3)Gal(b1-4)GlcNAc(b1-3)Gal(b1-4)GlcNAc(b1-2)Man(a1-3)]Man(b1-4)GlcNAc(b1-4)[Fuc(a1-6)]GlcNAc
How it was run: as §1

[25] = biological target: Gal(b1-4)GlcNAc(b1-3)Gal(b1-4)GlcNAc(b1-3)Gal(b1-4)GlcNAc(b1-3)Gal(b1-4)GlcNAc(b1-3)Gal(b1-4)GlcNAc(b1-2)Man(a1-3)[Gal(b1-4)GlcNAc(b1-3)Gal(b1-4)GlcNAc(b1-3)Gal(b1-4)GlcNAc(b1-3)Gal(b1-4)GlcNAc(b1-3)Gal(b1-4)GlcNAc(b1-2)Man(a1-6)]Man(b1-4)GlcNAc(b1-4)[Fuc(a1-6)]GlcNAc
How it was run: as §1

B1: GS13971A-bth-447-22-447 (Bacteroides thetaiotaomicron) (protein)
chain: EDVDNERSKGMFSASQSGFSTIEVYDLGPLNKIDLSIAKAGLEDTGGTVTFSVEQSLLDSLNNADGTSYQLLPPECYTIENATYSVSPGGDRRVTGGSLVYDPHKIYNLCGFDELKYVLPLRVSSTGTPMNSDRTATLYGFIVKEAIVRLASTGGDFVVEGGTTTSPMNLDTEISFENEWDLTTSFATKGADYVDNYNSANSTYYIPLPSDFYTLPDVTIAKGKTTGGSAISLLGETLPPGNYLLPVSLGGLSGQGDASINIDKETVANYFVIKQGGPINRDHWTVTANTEEKTGEVSAAYPHNGQTISLIDGEINTFWHSKWQGGEVAPPYEIILDMGKENSVSQLGLIARQNALTSMNLEIYAGDDGETWNLIGKYFFDGSIKTEQMVPVKACDARWIRIYIPTLGSGSSVGHLAEIYVYGTDK
glycan array binding signal (z-score) [1]: -0.611
glycan array binding signal (z-score) [2]: 1.4
glycan array binding signal (z-score) [3]: -0.418
glycan array binding signal (z-score) [4]: -0.622
glycan array binding signal (z-score) [5]: 0.548
glycan array binding signal (z-score) [6]: 0.414
glycan array binding signal (z-score) [7]: 12.2
glycan array binding signal (z-score) [8]: -0.916
glycan array binding signal (z-score) [9]: 0.437
glycan array binding signal (z-score) [10]: 0.313
glycan array binding signal (z-score) [11]: 0.741
glycan array binding signal (z-score) [12]: 3.1
glycan array binding signal (z-score) [13]: 0.513
glycan array binding signal (z-score) [14]: 0.373
glycan array binding signal (z-score) [15]: 0.748
glycan array binding signal (z-score) [16]: 1.09
glycan array binding signal (z-score) [17]: 0.525
glycan array binding signal (z-score) [18]: -0.104
glycan array binding signal (z-score) [19]: 0.498
glycan array binding signal (z-score) [20]: -1.12
glycan array binding signal (z-score) [21]: 2.62
glycan array binding signal (z-score) [22]: 0.617
glycan array binding signal (z-score) [23]: 2.21
glycan array binding signal (z-score) [24]: 2.31
glycan array binding signal (z-score) [25]: 2.91
